In the library only some 13% were active in any assay of this set; here they are far more common.
HCV inh = HCV inhibition; Huh7.5.1 HCVcc-Cre infection, luciferase reporter, 44 h; Potency, µM (highest dose often 41.8 µM), hits mostly inhibitors; actives 3.4% (n = 340,000); AID 651820
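1,000 cells/well; 4 h culture; + compound; + HCVcc-Cre (~0.5 moi); 44 h; luciferase substrate, RT 15 min; read 15 sec.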
Pf growth 96h = inhibits malaria parasite growth, 96 h | P. falciparum luciferase reporter growth, 96 h | Potency, µM (highest dose often 28.7 µM), hits mostly inhibitors | AID 504834 | actives 6.9% (n = 320,000)
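Erythrocytes infected with luciferase-expressing P. falciparum were dispensed at 2% hematocrit and 0.05% parasitemia (final), then incubated with compounds 96 hours at 37 C in 5% CO2. Luminescence after detection reagent addition reported growth.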
HCMV inh = human cytomegalovirus inhibition; HFF cells, HCMV-luciferase reporter, 72 h; active compounds read low; activity change, negative = inhibition, % at 57.5 µM; actives 4.5% (n = 410,000); AID 1259415; in the data active = activity change below about -60%; inconclusive = no clear call, values can overlap the other calls; inactive = above about -39%
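Two-dose cell screen: HFF monolayers treated with compounds and infected with luciferase-expressing HCMV at 1 PFU/cell, 72 h at 37C, then lysed for luciferase measurement.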
Pf growth 48h = P. falciparum growth inhibition at 48 hours (one generation); P. falciparum luciferase growth in erythrocytes, 48 h; actives 5.9% (n = 310,000); Potency, µM (series often up to 28.7 µM), actives largely listed as inhibitors; AID 504832
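First compound was added to culture medium, then infected red cells at 0.1% parasitemia and 2% hematocrit (final). After incubation at 37 C under 5% CO2, luciferase detection reagent was dispensed and light output recorded.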
A number is an active result; - = inactive; ? = inconclusive; . = no result shown; [ ] = remark or other dose. Unless noted, calls follow the shape of the dose curve; as a rule, active = well fitted inhibition curve with a large enough effect; inconclusive = small, poorly fitted or top-dose-only effect, or another doubt; inactive = no such curve, though single readings can be large or run the other way.

SMILES | HCV inh | Pf growth 96h | HCMV inh | Pf growth 48h
CCc1cccc(-n2c(C)nc3c(cnn3-c3ccc(C)c(C)c3)c2=O)c1 | . | . | - | .
Cc1ccc(S(=O)(=O)N2CCCc3cc(NC(=O)c4ccc(F)c(F)c4)ccc32)cc1 | . | . | - | .
CC(C)(C)C(O)C(Oc1ccc(Cl)cc1)n1cncn1 (configuration not stated) | ? | - | - | ?
COc1cc2c3c(c1OC)C1(C=CC(=O)C=C1)CC3N(C(=O)c1ccccc1)CC2 (configuration not stated) | . | ? | - | ?
CC(C)CN1CCc2nc(N3CCN(c4ncccn4)CC3)ncc2C1 | . | . | - | .
CCCNC(=O)Cn1nc(C)c2c(C)n(-c3ccccc3)nc2c1=O | . | . | - | .
Cc1ccc(Nc2ncnc3onc(C)c23)cc1Cl | . | . | - | .
Cc1nn2c(=O)cc(COC(=O)c3ccccc3NC(=O)C3CCCCC3)nc2s1 | . | . | - | .
Cc1ccc(Cl)cc1N1CCN(C(=O)CCn2c(=O)c3cccn3c3cccnc32)CC1 | . | . | - | .
CCC(=O)N1CCc2cc(Br)cc(S(=O)(=O)CCC(=O)N(C)c3cccc(C)c3)c21 | . | 5.2µM | - | 12µM
Cn1c(=O)n(CC(=O)O)c(=O)c2c1nc1n2CCCN1Cc1ccccc1 | - | ? | - | -
Cc1ccc(C(=O)N2CC=C(c3ccccc3)CC2)o1 | 11.2µM | - | - | 13.1µM
CCCCn1c(Nc2ccccc2)nc2ccccc21 | - | ? | - | .
CC(C)Oc1ccc(S(=O)(=O)N2CCCCC2)cc1NC(=O)C1=COCCO1 | ? | 8.28µM | - | ?
O=C(CNC(=O)c1cccc(F)c1)N/N=C/c1cc(Br)ccc1OC(=O)/C=C/c1ccco1 | 7.94µM | 13.1µM | -100.7 | 13.1µM
Cc1ccc(S(=O)(=O)N2CCN(C(=O)n3ccnc3)CC2)cc1 | - | 7.4µM | - | ?
Cc1ccc(Cn2c(=O)n(CCc3ccccc3)c(=O)c3c(C)c(C)sc32)cc1 | . | . | - | .
Cc1cc(Nc2cccc(C(F)(F)F)c2)ncn1 | . | . | - | .
Cc1ccc(O)c([C@H](CCN(C(C)C)C(C)C)c2ccccc2)c1 | - | - | - | 1.69µM
CC(=O)OC(C)(C)/C=C/C(=O)C(C)(O)C1C(O)CC2(C)C3CC=C4C(CC(O)C(=O)C4(C)C)C3(C)C(=O)CC12C (configuration not stated) | ? | . | -98 | .
Cc1ccc(NC(=O)CSc2ncnc3ccccc23)cc1S(=O)(=O)N1CCOCC1 | ? | ? | - | 11.7µM
Cn1ccnc1Sc1cc(NCCCO)c([N+](=O)[O-])c2nonc12 | 10µM | - | - | ?
COc1ccc(N2CCN(C(=O)c3sc4nc5n(c(=O)c4c3C)CCC5)CC2)cc1 | . | . | - | .
CCOc1cc(C=O)c(Br)cc1OC1CCCC1 | - | - | -62 | -
CCOc1ccccc1Nc1nnc(SCC(=O)Nc2nc(-c3ccc(OC)cc3)cs2)s1 | - | ? | - | ?
SMILES | HCV inh | Pf growth 96h | HCMV inh | Pf growth 48h
CCN1C(=O)N[C@@H](c2cccc(C(F)(F)F)c2)C(C(=O)OC)=C1C | - | . | - | .
NNc1nc(-c2ccccc2)cc(-c2ccccc2O)n1 | ? | ? | - | ?
CCCCNC(=O)C(c1ccc(OCC(=O)OC)c(C(=O)OC)c1)N(CCc1ccccc1)C(=O)CCCCCN1C(=O)NC(c2ccc(-c3ccccc3)cc2)C(C(=O)OCc2ccccc2)=C1C (configuration not stated) | . | 2.08µM | . | 1.85µM
COc1ccc(/C=C2\COc3ccccc3C2=O)c(OC)c1 | ? | 9.3µM | - | ?
CCC(=O)N1CCc2cc(Br)cc(S(=O)(=O)CCC(=O)NCc3ccco3)c21 | - | . | . | 8.3µM
CCCCCCCn1c(=N)n(CC(O)c2ccco2)c2ccccc21 (configuration not stated) | 8.91µM | ? | -72.7 | 4.15µM
CCOC(=O)c1nnn(-c2nonc2-n2cccc2)c1C | - | ? | - | ?
CC1=C(C(=O)OCc2ccccc2)C(c2ccc(C#N)cc2)NC(=O)N1CCCC(=O)O (configuration not stated) | -[8.37 µM] | - | - | -
Nc1[nH]c(C(=O)c2ccccc2)c(-c2ccccc2C(F)(F)F)c1C(=O)NCCc1cccs1 | . | . | - | .
C/C(=N\NC(=O)C1CC1)c1ccc(Cl)c(Cl)c1 | - | 4.1µM | - | .
CCCc1nc2c(C)cc(C)cc2c(N)c1CC | ? | 10µM | - | 9.3µM
Cc1c(C(=O)NCc2ccccc2Cl)sc2nc[nH]c(=O)c12 | . | . | - | .
Cn1cc(S(=O)(=O)c2ccccc2)c(=O)c2cc(F)c(N3CCCCCC3)cc21 | . | . | - | .
Cc1nn2cc(-c3ccccc3)nc2[nH]c1=O | - | 0.657µM | - | ?
Cc1c(-c2ccccc2)nc2ccccc2c1C(=O)Oc1ccc([N+](=O)[O-])cc1 | ? | ? | -76 | ?
Cc1ccc(CNC(=O)O[C@H]2CC[C@@]34CCCN3C(=O)CCC[C@H]4[C@H]2Cc2ccccc2)cc1 | . | . | - | .
CCCNC(=O)C1CC(=O)N(c2ccc(OCc3ccc(F)cc3)cc2)C1 (configuration not stated) | - | ? | - | -
CCOC(=O)C1=CN(CC2CCCO2)C=C(C(=O)OCC)C1c1ccccc1C(F)(F)F (configuration not stated) | ? | ? | ? | 8.3µM
CCCOc1ccccc1NC(=O)/C=C/c1ccc(OC)c(S(=O)(=O)N2CCOCC2)c1 | . | . | - | .
FC(F)(F)c1ccccc1Cc1c(-c2ccccc2)nc2ccc(Br)cn12 | . | . | - | .
CCC1=C(OC(=O)N(CC)CC)N2C(=O)OC(=NCC3CC3)[C@]2(Cc2ccccc2)[C@H]2C1=CC[C@H]1C(=O)N(CC)C(=O)[C@H]12 | - | 13µM | - | 7.4µM
COc1ccc(C2CC(=O)N(CC(=O)Nc3ccc(C(C)=O)cc3)c3ccccc3S2)cc1OC (configuration not stated) | . | . | - | .
CCC(=O)N1CCCc2cc(S(=O)(=O)Nc3ccc(C)c(C)c3)ccc21 | . | . | - | .
Clc1ccc(-c2cccc3nccn23)c(Cl)c1 | . | . | - | .
O=C1C2=C(Nc3ccccc3SC2c2ccc(Cl)c(Cl)c2)c2ccccc21 (configuration not stated) | . | . | -100 | .
Cc1ccc2nc(NC(=O)C3CCCN(S(=O)(=O)c4cccc5nonc45)C3)sc2c1 (configuration not stated) | . | ? | . | -
Cn1c(NC(=O)CCC2CCCCC2)cc(=O)n(C)c1=O | - | ? | - | .
COC(=O)/C=C/[C@@H](CC1CCCC1)NC(=O)C(F)(F)F | . | . | - | .
OC(CN1CCCCC1)c1ccc(Br)cc1 (configuration not stated) | - | . | - | .
CN(C)C(CNC(=O)CCc1nc2cc(Cl)ccc2n(Cc2ccccc2)c1=O)c1ccccc1 (configuration not stated) | ? | 10µM | ? | 9.3µM

Source: PubChem BioAssay (National Center for Advancing Translational Sciences (NCATS))
